# Experimental data reported in PubChem BioAssay (Tox21).
# Several values for one entry are separate records, joined by “and”; a condition that tells them apart may be missing. Equal values may be shown once. Inconclusive results are not listed. A call without a number means that no potency is given here. Activity calls are given as the source filed them. Unless noted, calls follow the shape of the dose curve; as a rule, active = well fitted curve in the direction sought with a large enough effect in the repeat runs; inconclusive = weak or mixed curves; inactive = no such curve, though single readings can be large; an effect the other way counts as inactive or inconclusive.
# Legend:
# [1] = qHTS assay to identify small molecule antagonists of the thyroid receptor (TR) signaling pathway - cell viability counter screen (AID 743064); also: nearly all actives have a fitted effect of over 50% in size; also: potency is read from the fitted curve at half-maximal effect
# Method in brief: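 Viability of T3-stimulated (1 nM final) GH3.TRE-Luc cells is measured by CellTiter-Fluor fluorescence after 23.5 h compound exposure at 37 °C plus 30 min reagent incubation.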
# [2] = test system: thyroid hormone receptor (rat, GH3 cells); assay: qHTS assay to identify small molecule agonists of the thyroid receptor (TR) signaling pathway (AID 743066; calls by dose curve)
# [3] = qHTS assay to identify small molecule antagonists of the estrogen receptor alpha (ER-alpha) signaling pathway - cell viability counter screen (AID 743074; calls by dose curve;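 also: HEK293 cells carrying ER-alpha-UAS-bla reporter stimulated with 17beta-estradiol; nearly all actives have a fitted effect of over 45% in size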)
# [4] = qHTS assay to identify small molecule antagonists of the estrogen receptor alpha (ER-alpha) signaling pathway using the BG1 cell line - cell viability counter screen (AID 743081);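 also: compound given together with 17beta-estradiol as the ER stimulus; nearly all actives have a fitted effect of over 45% in size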; also: potency is read from the fitted curve at half-maximal effect
# Aromatase (Homo sapiens) = Aromatase (Homo sapiens) (UniProt P11511); assay: qHTS assay to identify aromatase inhibitors (AID 743083); also: nearly all actives have a fitted effect of over 55% in size; also: potency is read from the fitted curve at half-maximal effect
# Aromatase (Homo sapiens), sequence (P11511 whole entry, looked up): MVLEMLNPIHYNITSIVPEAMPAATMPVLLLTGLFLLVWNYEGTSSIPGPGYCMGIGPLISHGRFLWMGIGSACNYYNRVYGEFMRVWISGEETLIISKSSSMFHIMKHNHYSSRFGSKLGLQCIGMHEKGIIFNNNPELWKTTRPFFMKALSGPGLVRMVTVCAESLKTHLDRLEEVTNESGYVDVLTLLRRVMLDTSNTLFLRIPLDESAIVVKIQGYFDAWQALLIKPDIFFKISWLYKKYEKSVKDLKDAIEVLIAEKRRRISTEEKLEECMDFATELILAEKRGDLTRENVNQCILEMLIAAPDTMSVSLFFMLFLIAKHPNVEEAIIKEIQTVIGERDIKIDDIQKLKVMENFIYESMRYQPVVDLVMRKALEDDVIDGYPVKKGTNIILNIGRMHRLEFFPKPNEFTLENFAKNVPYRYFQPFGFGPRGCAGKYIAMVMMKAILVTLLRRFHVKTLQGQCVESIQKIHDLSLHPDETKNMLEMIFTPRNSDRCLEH
# [5] = qHTS assay to identify aromatase inhibitors - cell viability counter screen (AID 743084);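 also: cells stimulated with testosterone during compound exposure; nearly all actives have a fitted effect of over 55% in size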; also: potency is read from the fitted curve at half-maximal effect
# [6] = qHTS assay to identify small molecule that activate the aryl hydrocarbon receptor (AhR) signaling pathway - cell viability counter screen (AID 743086);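 also: HepG2 liver cells carrying the AhR DRE luciferase reporter; nearly all actives have a fitted effect of over 45% in size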
# Method in brief: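 HepG2-AhR-luc (HG2L7.5c1) cells, 4000/well, were preincubated 5 h at 37C, exposed to compound in qHTS format for 24 hr at 37C, then given CellTiter-Fluor for 30 min; viability was read as fluorescence in the reporter wells.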
# [7] = target: Peroxisome proliferator-activated receptor gamma (Homo sapiens) (UniProt P37231); assay: qHTS assay to identify small molecule agonists of the peroxisome proliferator-activated receptor gamma (PPARg) signaling pathway (AID 743094; active = well fitted activation curve with a large enough effect in the signal ratio in the repeat runs, not every such curve was filed as active; the % refers to the signal ratio)
# Peroxisome proliferator-activated receptor gamma (Homo sapiens), sequence (P37231 whole entry, looked up): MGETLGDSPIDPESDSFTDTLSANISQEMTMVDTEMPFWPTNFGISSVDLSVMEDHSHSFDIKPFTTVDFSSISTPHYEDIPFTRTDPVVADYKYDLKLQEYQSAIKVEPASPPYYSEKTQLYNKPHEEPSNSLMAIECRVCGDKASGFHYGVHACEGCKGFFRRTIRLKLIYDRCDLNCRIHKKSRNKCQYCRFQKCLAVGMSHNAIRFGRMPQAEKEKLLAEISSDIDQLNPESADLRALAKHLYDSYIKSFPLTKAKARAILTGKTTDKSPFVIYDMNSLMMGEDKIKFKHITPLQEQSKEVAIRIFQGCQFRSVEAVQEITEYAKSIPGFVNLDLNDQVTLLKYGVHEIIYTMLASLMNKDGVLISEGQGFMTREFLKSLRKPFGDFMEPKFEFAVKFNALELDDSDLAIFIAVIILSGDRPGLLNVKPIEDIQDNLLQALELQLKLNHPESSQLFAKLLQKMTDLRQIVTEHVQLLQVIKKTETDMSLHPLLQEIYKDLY
# Method in brief: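 Agonism was assessed in a beta-lactamase reporter system, HEK293H cells with a stably integrated UAS-bla construct under PPARg control; the 17 h treatment at 37C preceded a 1 h room-temperature FRET substrate read.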
# [8] = qHTS assay to identify small molecule antagonists of the peroxisome proliferator-activated receptor gamma (PPARg) signaling pathway - cell viability counter screen (AID 743194); also: nearly all actives have a fitted effect of over 55% in size
# Method in brief: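 PPARg-UAS-bla HEK293H cells were plated, rested 5 h at 37 C, then treated with compounds plus rosiglitazone (50 nM final) for 17 h at 37 C; viability was then read by CellTiter-Glo luminescence after 30 min at room temperature.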
# [9] = qHTS assay for small molecule agonists of the antioxidant response element (ARE) signaling pathway (AID 743202; active = well fitted activation curve with a large enough effect in the signal ratio in the repeat runs, not every such curve was filed as active; the % refers to the signal ratio; also: potency is read from the fitted curve at half-maximal effect)
# Method in brief: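 Following a 16 h, 37 C exposure of reporter HepG2 cells (ARE-driven beta-lactamase, 2,000 cells/well) to compounds, FRET substrate was applied for 2 h at room temperature and fluorescence intensity recorded.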
# [10] = qHTS assay for small molecule agonists of the antioxidant response element (ARE) signaling pathway - cell viability counter screen (AID 743203; calls by dose curve; also: nearly all actives have a fitted effect of over 55% in size)
# Method in brief: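 ATP content via CellTiter-Glo luminescence served as the viability measure. Cells: ARE-bla HepG2, 2,000 per well. Exposure: 16 hrs, 37C/5% CO2.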
# [11] = qHTS assay for small molecule activators of the heat shock response signaling pathway - cell viability counter screen (AID 743209); also: nearly all actives have a fitted effect of over 50% in size
# Method in brief: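 Compounds dissolved in DMSO were added to overnight-plated HSE-bla HeLa cells and left 5 h at 37 C. Cell viability was quantified by luminescence using CellTiter-Glo.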
# [12] = qHTS assay for small molecule activators of the heat shock response signaling pathway (AID 743210; active = well fitted activation curve with a large enough effect in the signal ratio in the repeat runs, with a control signal flat, not every such curve was filed as active; the % refers to the signal ratio; also: potency is read from the fitted curve at half-maximal effect)
# Method in brief: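 Heat shock element–beta-lactamase HeLa reporter cells; qHTS with compounds for 5 h at 37 C; detection by FRET substrate fluorescence after 2.5 h at RT.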
# [13] = target: Estrogen receptor (Homo sapiens) (UniProt P03372); assay: qHTS assay to identify small molecule antagonists of the estrogen receptor alpha (ER-alpha) signaling pathway (AID 743069; active = well fitted curve in the direction sought with a large enough effect in the signal ratio in the repeat runs, not every such curve was filed as active; the % refers to the signal ratio)
# Estrogen receptor (Homo sapiens), sequence (P03372 whole entry, looked up): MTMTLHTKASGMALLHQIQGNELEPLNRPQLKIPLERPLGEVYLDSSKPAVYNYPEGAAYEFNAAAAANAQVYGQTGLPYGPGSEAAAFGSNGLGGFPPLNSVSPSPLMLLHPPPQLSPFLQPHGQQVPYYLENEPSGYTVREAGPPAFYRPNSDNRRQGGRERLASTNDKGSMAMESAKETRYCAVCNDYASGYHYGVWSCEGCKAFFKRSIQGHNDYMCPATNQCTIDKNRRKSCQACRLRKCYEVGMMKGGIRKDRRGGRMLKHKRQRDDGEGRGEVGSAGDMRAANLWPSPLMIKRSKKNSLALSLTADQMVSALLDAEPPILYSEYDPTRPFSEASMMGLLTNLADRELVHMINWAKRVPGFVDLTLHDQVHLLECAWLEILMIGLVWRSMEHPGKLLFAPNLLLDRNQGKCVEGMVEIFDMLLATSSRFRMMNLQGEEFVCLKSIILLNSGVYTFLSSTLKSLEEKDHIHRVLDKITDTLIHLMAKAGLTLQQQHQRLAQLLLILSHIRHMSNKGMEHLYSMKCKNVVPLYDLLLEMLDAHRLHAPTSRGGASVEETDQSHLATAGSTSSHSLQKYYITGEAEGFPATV
# Method in brief: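 A 17beta-estradiol challenge was applied right after compound transfer to ER-alpha-UAS-bla HEK293 cells previously kept in charcoal-stripped serum. Plates stood 18 hr at 37C and 5% CO2; fluorescence was read following 2 hr FRET substrate loading at room temperature.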
# [14] = target: Estrogen receptor (Homo sapiens) (UniProt P03372); assay: qHTS assay to identify small molecule agonists of the estrogen receptor alpha (ER-alpha) signaling pathway (AID 743075; calls by dose curve;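 also: HEK293 GripTite cells with ER-alpha and UAS-driven beta-lactamase reporter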)
# [15] = target: Estrogen receptor (Homo sapiens) (UniProt P03372); assay: qHTS assay to identify small molecule agonists of the estrogen receptor alpha (ER-alpha) signaling pathway using the BG1 cell line (AID 743079); conditions: BG1Luc4E2 cells, ERE-luciferase agonist, 22 h; activation: at 70.3 µM (top of the series); also: nearly all actives have a fitted effect of over 20% in size; also: potency is read from the fitted curve at half-maximal effect
# [16] = target: Aryl hydrocarbon receptor (Homo sapiens) (UniProt P35869); assay: qHTS assay to identify small molecule that activate the aryl hydrocarbon receptor (AhR) signaling pathway (AID 743085); also: nearly all actives have a fitted effect of over 15% in size; also: potency is read from the fitted curve at half-maximal effect;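 as to activation: HG2L7.5c1 human HepG2 liver cells with stably integrated DRE-driven firefly reporter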
# Aryl hydrocarbon receptor (Homo sapiens), sequence (P35869 whole entry, looked up): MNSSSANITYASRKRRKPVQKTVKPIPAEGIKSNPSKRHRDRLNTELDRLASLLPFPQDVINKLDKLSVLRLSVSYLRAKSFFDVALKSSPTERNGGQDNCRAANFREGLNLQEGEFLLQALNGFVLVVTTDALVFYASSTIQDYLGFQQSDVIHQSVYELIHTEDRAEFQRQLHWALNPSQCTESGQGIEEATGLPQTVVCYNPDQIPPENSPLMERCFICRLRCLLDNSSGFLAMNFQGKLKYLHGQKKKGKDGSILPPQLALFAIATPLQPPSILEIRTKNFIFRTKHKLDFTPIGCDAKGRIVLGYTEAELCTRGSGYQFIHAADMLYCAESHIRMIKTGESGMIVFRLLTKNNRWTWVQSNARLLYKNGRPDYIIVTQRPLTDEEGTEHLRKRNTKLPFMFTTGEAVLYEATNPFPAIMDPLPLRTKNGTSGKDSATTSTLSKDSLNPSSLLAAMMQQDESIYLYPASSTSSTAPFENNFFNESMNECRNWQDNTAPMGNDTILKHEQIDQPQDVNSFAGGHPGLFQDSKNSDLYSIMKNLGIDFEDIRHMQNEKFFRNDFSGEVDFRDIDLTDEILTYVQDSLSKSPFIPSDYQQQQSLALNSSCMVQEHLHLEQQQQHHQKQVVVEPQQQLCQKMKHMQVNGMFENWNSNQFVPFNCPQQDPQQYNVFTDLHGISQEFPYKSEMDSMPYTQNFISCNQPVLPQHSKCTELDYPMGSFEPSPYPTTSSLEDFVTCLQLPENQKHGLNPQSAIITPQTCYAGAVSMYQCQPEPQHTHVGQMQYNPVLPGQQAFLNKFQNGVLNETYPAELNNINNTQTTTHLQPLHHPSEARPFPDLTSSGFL
# Method in brief: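 A multiplexed format paired cell viability (CellTiter-Fluor fluorescence) with AhR-dependent luciferase output (ONE-Glo luminescence) in the same wells of HepG2 DRE-luc cells after 24 h compound exposure at 37C.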
# [17] = qHTS assay to identify small molecule antagonists of the thyroid receptor (TR) signaling pathway (AID 743065); also: nearly all actives have a fitted effect of over 55% in size; also: potency is read from the fitted curve at half-maximal effect
# Method in brief: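 GH3.TRE-Luc rat pituitary cells carrying two TR response elements driving luciferase were plated for 4 h, given compound plus 1 nM T3 (final), and incubated 23.5 h at 37 C. ONE-Glo luminescence measured reporter inhibition; CellTiter-Fluor fluorescence tracked cytotoxicity.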
# [18] = qHTS assay to identify small molecule antagonists of the estrogen receptor alpha (ER-alpha) signaling pathway using the BG1 cell line (AID 743080; calls by dose curve;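 also: BG1 cells stimulated with 17beta-estradiol alongside compound; nearly all actives have a fitted effect of over 25% in size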; also: potency is read from the fitted curve at half-maximal effect)
# Method in brief: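 After 5 days in phenol-red-free 10% charcoal-stripped FBS medium, BG1-Luc-4E2 cells were seeded, left 24 h at 37 C, co-treated with compounds and 17beta-estradiol for 21.5 h, then assayed for viability and luciferase.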
# [19] = target: Peroxisome proliferator-activated receptor gamma (Homo sapiens) (UniProt P37231); assay: qHTS assay to identify small molecule antagonists of the peroxisome proliferator-activated receptor gamma (PPARg) signaling pathway (AID 743191; calls by dose curve; also: nearly all actives have a fitted effect of over 30% in size; also: potency is read from the fitted curve at half-maximal effect)
# Method in brief: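 GeneBLAzer PPARg UAS-bla HEK293H cells carrying a UAS-driven beta-lactamase reporter were plated at 3000 cells/well, preincubated 5 h at 37C, then given compound for 17 h at 37C; LiveBLAzer B/G FRET substrate was read after 1 h at room temperature.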
Structure (SMILES),Potency [1],outcome [2],Potency [3],Potency [4],Potency (Aromatase (Homo sapiens)),Potency [5],Potency [6],Potency [7],Potency [8],Potency [9],Potency [10],Potency [11],Potency [12],Potency [13],Potency [14],Potency [15],Potency [16],Potency [17],Potency [18],Potency [19]
O=C(CS)OCCOC(=O)CS,inactive,inactive,inactive,inactive,inactive,inactive,inactive,inactive,inactive,inactive,inactive,inactive,inactive,–,–,–,–,–,–,–
O=C(/C=C/c1ccccc1)OCCCc1ccccc1,inactive,–,–,inactive,inactive,inactive,inactive,–,inactive,–,–,inactive,inactive,inactive,inactive,27.3 µM (active),–,–,–,–
C[C@@H]1C[C@H]2[C@@H]3CCC4=CC(=O)C=C[C@]4(C)[C@@]3(F)[C@@H](O)C[C@]2(C)[C@H]1C(=O)CO,inactive,inactive,inactive,inactive,inactive,inactive,inactive,inactive,–,–,inactive,–,inactive,–,–,–,–,–,–,–
CCCCCCCCCCCC(=O)[O][Sn]([CH2]CCC)([CH2]CCC)[O]C(=O)CCCCCCCCCCC,inactive,inactive,inactive,–,inactive,inactive,inactive,inactive,–,2.11 µM (active),–,–,–,–,–,–,inactive,–,–,–
CCCCCCCCCCCC[N+](C)(C)CC(=O)[O-],–,inactive,inactive,inactive,inactive,inactive,inactive,inactive,inactive,–,–,inactive,inactive,–,inactive,inactive,inactive,54.5 µM (active),inactive,inactive
C=CC(=O)NCOCC(C)C,inactive,–,inactive,inactive,inactive,inactive,inactive,inactive,–,–,–,inactive,inactive,–,–,–,inactive,–,–,inactive
Cc1cc(OI)c(C(C)C)cc1-c1cc(C(C)C)c(OI)cc1C,inactive,inactive,inactive,inactive,inactive,inactive,inactive,–,inactive,inactive,inactive,–,–,–,–,–,inactive,–,–,–
C=CC(C)=CCC=C(C)C,inactive,inactive,inactive,inactive,inactive,inactive,inactive,inactive,–,–,inactive,inactive,–,–,–,–,inactive,–,–,–
CC(=O)Nc1ccc(N)cc1,–,inactive,inactive,inactive,inactive,inactive,inactive,inactive,inactive,inactive,inactive,–,–,inactive,inactive,inactive,inactive,inactive,inactive,inactive
CC(C)(C)CC(C)(C)c1ccc(OCCO)cc1,11.9 µM (active) and 60.8 µM (active),–,inactive,24.2 µM (active),26.6 µM (active) and 43 µM (active),33.5 µM (active) and 30.5 µM (active),–,inactive,inactive,–,inactive,inactive,–,–,inactive,–,inactive,–,–,inactive
Nc1ccc(Cl)cc1[N+](=O)[O-],–,inactive,inactive,inactive,–,inactive,inactive,inactive,inactive,inactive,inactive,inactive,–,inactive,inactive,–,–,inactive,inactive,–
c1cc[c]([Bi]([c]2ccccc2)[c]2ccccc2)cc1,–,inactive,inactive,inactive,inactive,inactive,inactive,–,–,–,inactive,inactive,–,inactive,inactive,21.7 µM (active),–,54.5 µM (active),inactive,–
N#C/C(=C1\SCC(c2ccccc2Cl)S1)n1ccnc1 (centres undefined),–,–,inactive,inactive,3.35 µM (active),inactive,inactive,inactive,inactive,inactive,–,inactive,–,–,–,–,7.5 µM (active),–,–,–
O=C(c1ccc(O)cc1)c1ccc(Cl)cc1,–,inactive,inactive,inactive,inactive,inactive,inactive,inactive,inactive,–,inactive,–,inactive,–,–,–,inactive,–,–,–
C=CCNc1nc(NCC=C)nc(N2CCN(C(c3ccc(F)cc3)c3ccc(F)cc3)CC2)n1,–,–,–,–,–,–,–,–,inactive,–,–,inactive,inactive,–,–,–,–,–,–,inactive
Nc1c(I)cc(I)c(C(=O)N(CCC(=O)O)c2ccccc2)c1I,–,–,–,–,–,–,–,–,inactive,inactive,inactive,inactive,inactive,–,–,–,–,–,–,–
CN1Cc2cc(C(=O)N3CCC(C4CCNCC4)CC3)ccc2N[C@@H](CC(=O)O)C1=O,–,–,–,–,–,–,–,–,–,–,inactive,inactive,inactive,–,–,–,–,–,–,inactive
CCCCN(CCCC)C(=S)SSC(=S)N(CCCC)CCCC,–,–,–,inactive,inactive,inactive,inactive,–,inactive,–,inactive,inactive,1.37 µM (active),inactive,inactive,inactive,inactive,inactive,inactive,24.3 µM (active)
N#C[C@@H]1C[C@@H]2C[C@@H]2N1C(=O)[C@@H](N)C12CC3CC(CC(O)(C3)C1)C2,–,–,inactive,inactive,inactive,inactive,inactive,inactive,–,inactive,inactive,inactive,inactive,–,inactive,inactive,inactive,–,inactive,–
CCOCCn1c(C2CCN(CCc3ccc(C(C)(C)C(=O)O)cc3)CC2)nc2ccccc21,–,–,–,–,–,–,–,–,inactive,inactive,–,inactive,inactive,–,–,–,–,–,–,–
OC(CCCN1CCCCC1)(c1ccccc1)c1ccccc1,–,inactive,–,–,inactive,inactive,inactive,inactive,–,inactive,inactive,inactive,inactive,inactive,inactive,inactive,inactive,–,inactive,inactive
CCOC(=O)C(C)Oc1ccc(Oc2nc3ccc(Cl)cc3o2)cc1 (centres undefined),–,inactive,inactive,inactive,inactive,inactive,inactive,inactive,inactive,–,–,–,inactive,–,–,–,–,inactive,–,–
C[C@@H]1C[C@H]2[C@@H]3CCC4=CC(=O)C=C[C@]4(C)[C@@]3(F)[C@@H](O)C[C@]2(C)[C@@]1(O)C(=O)CO,–,inactive,inactive,inactive,inactive,inactive,inactive,–,–,inactive,–,inactive,inactive,–,–,–,inactive,–,–,–
O=C(O)c1snc(Cl)c1Cl,–,inactive,inactive,inactive,inactive,inactive,inactive,inactive,–,inactive,inactive,inactive,–,–,–,–,61.1 µM (active),–,–,inactive
CCc1c2c(nc3ccc(OC(=O)N4CCC(N5CCCCC5)CC4)cc13)-c1cc3c(c(=O)n1C2)COC(=O)[C@]3(O)CC,–,inactive,–,inactive,inactive,–,inactive,–,inactive,–,inactive,inactive,inactive,–,inactive,–,inactive,23.7 µM (active),11.9 µM (active),–
